Measurements taken from the supplement of paper PMC11732987, “Enantioselective OTUD7B fragment discovery through chemoproteomics screening and high-throughput optimisation” (Communications Chemistry, 2025).

Key:
Experiment in all cases: log2 ratio of Biotin-Ahx-Ub-VS probe labelling (fragment/DMSO); higher = less target engagement (more negative = stronger competition), active = hit call of the paper (q ≤ 0.05, log2 ratio ≤ -1)
Conditions in all cases: compound concentration: 200 uM; treatment time: 3 h
[1] = biological target: USP34 (UniProt Q70CQ2)
In short: (§1)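 HEK293T lysate (495 µg per sample, in Tris/CHAPS/IGEPAL buffer with protease inhibitors) was treated in triplicate with fragment at 200 µM or with DMSO for 3 h. It was then treated with Biotin-Ahx-Ub-VS (0.5 µM final) for 1 h. Labelled DUBs were NeutrAvidin-enriched, digested with LysC and trypsin, and run by diaPASEF LC-MS/MS. Spectronaut label-free quantities were global-median-normalised. Values are average log2 ratios fragment/DMSO by unpaired t-test, using proteins with ≥2 unique peptides.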

[2] = biological target: T1, USP36 (UniProt Q9P275)
T1 sequence (whole entry): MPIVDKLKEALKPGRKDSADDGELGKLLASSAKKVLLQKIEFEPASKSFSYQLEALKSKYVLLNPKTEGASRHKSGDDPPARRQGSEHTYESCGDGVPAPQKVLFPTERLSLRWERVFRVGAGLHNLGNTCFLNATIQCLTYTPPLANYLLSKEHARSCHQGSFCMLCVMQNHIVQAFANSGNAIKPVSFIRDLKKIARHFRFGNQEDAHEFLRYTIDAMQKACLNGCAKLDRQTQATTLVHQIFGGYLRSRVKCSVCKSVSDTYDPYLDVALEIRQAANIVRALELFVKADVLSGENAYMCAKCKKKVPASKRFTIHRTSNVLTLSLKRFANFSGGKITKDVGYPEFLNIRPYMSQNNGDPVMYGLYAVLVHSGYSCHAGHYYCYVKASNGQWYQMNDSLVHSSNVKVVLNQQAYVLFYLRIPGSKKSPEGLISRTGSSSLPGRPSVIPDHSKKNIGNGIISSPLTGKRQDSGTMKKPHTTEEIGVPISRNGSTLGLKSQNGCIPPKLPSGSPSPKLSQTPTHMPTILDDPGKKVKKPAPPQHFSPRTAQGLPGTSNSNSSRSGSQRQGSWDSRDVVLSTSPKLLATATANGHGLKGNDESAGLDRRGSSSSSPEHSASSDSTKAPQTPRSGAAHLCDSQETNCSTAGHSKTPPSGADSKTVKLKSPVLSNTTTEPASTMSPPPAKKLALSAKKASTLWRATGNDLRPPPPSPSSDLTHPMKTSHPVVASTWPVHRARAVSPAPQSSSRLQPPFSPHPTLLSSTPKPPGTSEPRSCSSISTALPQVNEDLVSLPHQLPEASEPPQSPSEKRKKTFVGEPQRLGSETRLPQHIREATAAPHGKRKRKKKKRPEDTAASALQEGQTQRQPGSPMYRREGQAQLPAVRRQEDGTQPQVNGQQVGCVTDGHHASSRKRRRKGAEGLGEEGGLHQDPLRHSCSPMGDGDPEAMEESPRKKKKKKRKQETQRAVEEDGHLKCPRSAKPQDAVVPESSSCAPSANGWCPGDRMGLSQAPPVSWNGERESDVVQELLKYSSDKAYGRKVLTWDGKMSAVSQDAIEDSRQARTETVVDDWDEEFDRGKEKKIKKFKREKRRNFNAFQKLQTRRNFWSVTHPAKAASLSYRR
In short: as §1

[3] = biological target: T2, USP38 (UniProt Q8NB14)
T2 sequence (whole entry): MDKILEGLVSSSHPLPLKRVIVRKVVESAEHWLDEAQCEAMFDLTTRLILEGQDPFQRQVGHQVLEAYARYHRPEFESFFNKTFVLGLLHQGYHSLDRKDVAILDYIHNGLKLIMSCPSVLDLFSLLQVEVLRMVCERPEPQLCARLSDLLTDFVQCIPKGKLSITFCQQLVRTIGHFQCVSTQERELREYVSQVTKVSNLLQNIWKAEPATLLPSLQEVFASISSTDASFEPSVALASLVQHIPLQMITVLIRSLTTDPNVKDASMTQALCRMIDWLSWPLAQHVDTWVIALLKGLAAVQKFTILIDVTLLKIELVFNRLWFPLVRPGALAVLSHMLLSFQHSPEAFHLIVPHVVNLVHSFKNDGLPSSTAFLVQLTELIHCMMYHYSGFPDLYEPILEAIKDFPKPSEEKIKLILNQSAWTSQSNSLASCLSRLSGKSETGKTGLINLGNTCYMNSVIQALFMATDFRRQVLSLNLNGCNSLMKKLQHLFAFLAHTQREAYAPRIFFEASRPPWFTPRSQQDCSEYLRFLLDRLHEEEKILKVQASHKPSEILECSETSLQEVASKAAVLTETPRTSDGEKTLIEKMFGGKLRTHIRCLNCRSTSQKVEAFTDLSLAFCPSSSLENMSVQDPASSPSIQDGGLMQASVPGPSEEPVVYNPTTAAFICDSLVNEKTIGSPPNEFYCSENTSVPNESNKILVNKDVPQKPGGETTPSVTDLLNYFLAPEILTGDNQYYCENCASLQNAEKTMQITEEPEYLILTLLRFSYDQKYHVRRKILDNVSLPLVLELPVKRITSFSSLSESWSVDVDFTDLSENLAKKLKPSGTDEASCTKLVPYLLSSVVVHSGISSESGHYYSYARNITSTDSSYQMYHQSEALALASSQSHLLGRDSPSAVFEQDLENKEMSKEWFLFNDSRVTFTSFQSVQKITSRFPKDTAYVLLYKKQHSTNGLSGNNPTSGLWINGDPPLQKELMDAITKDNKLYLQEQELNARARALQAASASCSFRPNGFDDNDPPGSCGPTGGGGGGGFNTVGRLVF
In short: as §1

[4] = biological target: T3, USP39 (UniProt Q53GS9)
T3 sequence (whole entry): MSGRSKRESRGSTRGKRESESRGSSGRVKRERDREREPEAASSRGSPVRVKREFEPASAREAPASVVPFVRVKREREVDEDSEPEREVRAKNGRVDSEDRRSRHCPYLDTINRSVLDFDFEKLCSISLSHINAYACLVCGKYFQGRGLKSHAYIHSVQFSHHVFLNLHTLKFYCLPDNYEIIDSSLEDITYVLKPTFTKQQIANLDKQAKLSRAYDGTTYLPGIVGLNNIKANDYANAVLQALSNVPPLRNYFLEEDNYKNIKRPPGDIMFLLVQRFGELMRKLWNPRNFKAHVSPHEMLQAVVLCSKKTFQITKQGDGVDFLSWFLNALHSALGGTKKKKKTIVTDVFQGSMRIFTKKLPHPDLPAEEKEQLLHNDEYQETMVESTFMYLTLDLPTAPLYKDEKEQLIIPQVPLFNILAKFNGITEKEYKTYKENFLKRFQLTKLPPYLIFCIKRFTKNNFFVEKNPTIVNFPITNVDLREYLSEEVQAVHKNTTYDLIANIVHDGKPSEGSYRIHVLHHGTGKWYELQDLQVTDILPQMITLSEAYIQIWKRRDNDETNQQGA
In short: as §1

[5] = biological target: T4, USP4 (UniProt Q13107)
T4 sequence (whole entry): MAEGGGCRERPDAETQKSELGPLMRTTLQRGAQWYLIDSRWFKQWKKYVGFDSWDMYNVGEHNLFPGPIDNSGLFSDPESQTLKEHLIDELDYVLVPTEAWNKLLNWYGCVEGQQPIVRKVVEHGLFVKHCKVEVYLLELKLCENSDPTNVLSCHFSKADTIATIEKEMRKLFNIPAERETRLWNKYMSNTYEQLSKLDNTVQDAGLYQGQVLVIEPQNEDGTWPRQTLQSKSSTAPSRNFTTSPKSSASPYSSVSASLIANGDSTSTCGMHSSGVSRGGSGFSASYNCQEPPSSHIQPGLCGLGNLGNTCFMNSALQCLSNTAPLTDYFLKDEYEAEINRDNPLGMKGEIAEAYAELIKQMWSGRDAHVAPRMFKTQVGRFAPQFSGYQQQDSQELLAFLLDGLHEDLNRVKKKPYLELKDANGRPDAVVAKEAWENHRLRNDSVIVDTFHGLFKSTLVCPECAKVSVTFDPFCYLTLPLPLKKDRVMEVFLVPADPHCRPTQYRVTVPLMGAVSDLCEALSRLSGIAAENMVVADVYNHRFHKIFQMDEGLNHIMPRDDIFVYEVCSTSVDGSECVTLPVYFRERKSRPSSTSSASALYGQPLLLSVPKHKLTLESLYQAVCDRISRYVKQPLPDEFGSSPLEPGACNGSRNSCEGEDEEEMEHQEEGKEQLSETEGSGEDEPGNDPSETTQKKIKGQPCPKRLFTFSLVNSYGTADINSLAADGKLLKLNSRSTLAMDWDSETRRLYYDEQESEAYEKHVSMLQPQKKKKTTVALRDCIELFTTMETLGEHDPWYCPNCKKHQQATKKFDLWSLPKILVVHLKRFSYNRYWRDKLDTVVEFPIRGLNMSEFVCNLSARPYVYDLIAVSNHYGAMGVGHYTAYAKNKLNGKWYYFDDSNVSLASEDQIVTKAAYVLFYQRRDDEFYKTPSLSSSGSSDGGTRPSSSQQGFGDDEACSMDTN
In short: as §1

Measured: log2 ratio of Biotin-Ahx-Ub-VS probe labelling

USP34, sequence (Q70CQ2 whole entry, the tested form may be a part): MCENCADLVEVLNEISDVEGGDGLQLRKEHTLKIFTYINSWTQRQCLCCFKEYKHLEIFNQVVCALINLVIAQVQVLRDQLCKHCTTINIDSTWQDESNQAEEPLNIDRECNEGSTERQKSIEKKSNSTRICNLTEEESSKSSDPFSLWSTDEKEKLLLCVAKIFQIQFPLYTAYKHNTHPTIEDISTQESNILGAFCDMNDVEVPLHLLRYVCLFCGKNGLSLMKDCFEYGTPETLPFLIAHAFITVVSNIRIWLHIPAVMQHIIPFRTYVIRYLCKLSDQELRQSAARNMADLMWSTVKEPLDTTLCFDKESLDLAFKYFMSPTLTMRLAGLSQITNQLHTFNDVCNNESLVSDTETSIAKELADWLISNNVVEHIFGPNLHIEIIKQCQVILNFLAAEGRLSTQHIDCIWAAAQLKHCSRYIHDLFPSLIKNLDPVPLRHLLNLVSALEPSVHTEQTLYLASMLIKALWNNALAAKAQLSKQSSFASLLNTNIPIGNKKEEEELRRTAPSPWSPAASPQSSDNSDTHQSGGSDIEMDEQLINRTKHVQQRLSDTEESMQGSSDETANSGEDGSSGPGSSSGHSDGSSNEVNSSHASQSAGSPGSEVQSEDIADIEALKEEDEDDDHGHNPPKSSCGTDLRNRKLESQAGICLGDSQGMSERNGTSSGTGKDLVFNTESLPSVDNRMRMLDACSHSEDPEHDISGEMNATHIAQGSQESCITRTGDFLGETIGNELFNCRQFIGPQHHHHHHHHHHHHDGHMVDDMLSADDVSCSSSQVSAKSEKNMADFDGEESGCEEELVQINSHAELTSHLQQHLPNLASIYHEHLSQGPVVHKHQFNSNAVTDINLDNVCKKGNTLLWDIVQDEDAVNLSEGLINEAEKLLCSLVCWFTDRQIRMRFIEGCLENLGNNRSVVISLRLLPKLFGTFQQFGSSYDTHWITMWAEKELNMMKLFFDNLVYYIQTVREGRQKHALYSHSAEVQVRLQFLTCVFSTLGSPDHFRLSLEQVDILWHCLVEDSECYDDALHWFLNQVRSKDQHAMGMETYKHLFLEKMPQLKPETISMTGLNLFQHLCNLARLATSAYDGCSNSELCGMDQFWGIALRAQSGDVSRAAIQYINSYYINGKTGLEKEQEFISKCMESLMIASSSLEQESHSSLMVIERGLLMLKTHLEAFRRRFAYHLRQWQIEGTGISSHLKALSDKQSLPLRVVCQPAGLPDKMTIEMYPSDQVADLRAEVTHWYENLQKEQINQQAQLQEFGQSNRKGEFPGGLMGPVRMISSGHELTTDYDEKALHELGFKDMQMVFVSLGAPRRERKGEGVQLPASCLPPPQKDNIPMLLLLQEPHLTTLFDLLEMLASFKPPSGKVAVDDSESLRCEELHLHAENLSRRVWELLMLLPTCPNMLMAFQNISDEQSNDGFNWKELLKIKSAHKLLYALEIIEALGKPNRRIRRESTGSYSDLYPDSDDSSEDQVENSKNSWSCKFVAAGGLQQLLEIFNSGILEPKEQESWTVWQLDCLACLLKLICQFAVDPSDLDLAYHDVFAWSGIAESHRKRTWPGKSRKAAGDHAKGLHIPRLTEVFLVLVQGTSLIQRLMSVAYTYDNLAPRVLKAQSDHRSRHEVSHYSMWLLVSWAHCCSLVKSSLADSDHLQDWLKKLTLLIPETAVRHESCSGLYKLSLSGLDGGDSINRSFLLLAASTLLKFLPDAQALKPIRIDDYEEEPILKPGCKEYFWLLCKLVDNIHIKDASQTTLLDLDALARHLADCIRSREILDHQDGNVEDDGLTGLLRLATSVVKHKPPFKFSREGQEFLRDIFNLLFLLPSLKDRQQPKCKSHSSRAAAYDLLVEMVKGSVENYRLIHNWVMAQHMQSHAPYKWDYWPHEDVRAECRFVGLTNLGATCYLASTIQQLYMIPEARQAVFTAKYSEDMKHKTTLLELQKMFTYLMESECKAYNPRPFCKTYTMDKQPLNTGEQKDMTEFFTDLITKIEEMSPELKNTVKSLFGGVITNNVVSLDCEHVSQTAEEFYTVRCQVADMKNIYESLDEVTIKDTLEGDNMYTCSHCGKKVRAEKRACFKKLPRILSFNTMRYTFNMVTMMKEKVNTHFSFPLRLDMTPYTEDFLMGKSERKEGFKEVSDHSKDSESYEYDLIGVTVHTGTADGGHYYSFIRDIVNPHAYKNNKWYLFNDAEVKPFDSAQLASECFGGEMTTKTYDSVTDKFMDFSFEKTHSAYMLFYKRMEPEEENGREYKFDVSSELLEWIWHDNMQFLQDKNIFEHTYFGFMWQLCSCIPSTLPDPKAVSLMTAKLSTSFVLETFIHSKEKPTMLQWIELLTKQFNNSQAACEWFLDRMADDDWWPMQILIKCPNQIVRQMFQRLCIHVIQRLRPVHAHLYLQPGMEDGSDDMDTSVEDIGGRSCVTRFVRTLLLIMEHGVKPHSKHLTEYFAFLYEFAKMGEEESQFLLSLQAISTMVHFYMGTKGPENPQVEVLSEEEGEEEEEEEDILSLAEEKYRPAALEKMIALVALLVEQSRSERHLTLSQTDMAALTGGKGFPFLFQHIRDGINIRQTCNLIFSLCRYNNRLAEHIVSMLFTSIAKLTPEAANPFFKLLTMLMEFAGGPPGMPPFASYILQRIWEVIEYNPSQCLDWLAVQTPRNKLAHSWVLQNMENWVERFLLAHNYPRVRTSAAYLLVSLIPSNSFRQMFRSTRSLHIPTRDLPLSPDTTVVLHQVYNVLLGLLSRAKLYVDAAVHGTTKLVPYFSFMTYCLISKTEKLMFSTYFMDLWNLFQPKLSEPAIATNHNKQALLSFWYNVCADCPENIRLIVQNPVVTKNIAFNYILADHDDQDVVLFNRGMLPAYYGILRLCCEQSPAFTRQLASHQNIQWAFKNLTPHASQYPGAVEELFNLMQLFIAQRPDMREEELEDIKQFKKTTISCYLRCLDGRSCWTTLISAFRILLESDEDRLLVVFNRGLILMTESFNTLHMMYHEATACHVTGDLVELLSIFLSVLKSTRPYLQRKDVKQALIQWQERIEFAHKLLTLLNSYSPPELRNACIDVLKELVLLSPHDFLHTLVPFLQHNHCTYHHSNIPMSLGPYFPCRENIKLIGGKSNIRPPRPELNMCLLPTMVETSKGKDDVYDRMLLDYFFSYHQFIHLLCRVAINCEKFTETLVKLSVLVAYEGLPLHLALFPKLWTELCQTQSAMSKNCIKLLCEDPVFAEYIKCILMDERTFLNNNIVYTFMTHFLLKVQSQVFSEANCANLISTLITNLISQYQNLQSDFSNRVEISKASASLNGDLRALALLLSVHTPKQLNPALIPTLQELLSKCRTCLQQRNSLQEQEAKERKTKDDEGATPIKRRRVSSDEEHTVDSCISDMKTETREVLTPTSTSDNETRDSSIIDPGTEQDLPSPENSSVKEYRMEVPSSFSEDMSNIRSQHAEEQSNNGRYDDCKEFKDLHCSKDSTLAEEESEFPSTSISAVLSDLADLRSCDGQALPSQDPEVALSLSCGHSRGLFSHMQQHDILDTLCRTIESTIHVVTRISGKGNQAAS

Cc1cc(C2CCCN2C(=O)CCl)nn1C.Cl (stereo not given)
inactive: [1] -0.179 | [2] -0.0531 | [3] -0.227 | [4] -0.281 | [5] -0.154
